An excerpt weighted towards active compounds, which were near 18% of everything screened.
DT40 TDP1 CPT – qHTS for Inhibitors of human tyrosyl-DNA phosphodiesterase 1 (TDP1): qHTS in cells in presence of CPT; chicken DT40 Tdp1-/-;hTDP1 cells + 20 nM CPT, ATP luminescence, 48 h; Potency, µM (titrated, usually from 46.2 µM), usual class: inhibitors; actives 12% (n = 420,000); AID 686979, 2013; note: nearly all actives have a fitted effect of over 55% in size
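Chicken DT40 Tdp1-/- cells stably complemented with human TDP1 were seeded at 400 cells/well in medium containing 20 nM camptothecin, exposed to pin-transferred compounds, and grown at 37 °C for at least 48 hr. Viability was read as ATP luminescence.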
LDHA block – qHTS assay for inhibitors of human lactate dehydrogenase; L-lactate dehydrogenase A chain (Homo sapiens), P00338; purified LDHA, NADH/diaphorase-resazurin fluorescence; hits give low values; activity change, % (values are at about 110 or 230 µM); actives 0.15% (n = 480,000); AID 1347041, 2019; in the data active = activity change below about -30%; inconclusive = mostly about -25% to -30%
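Human LDH5 at 2 nM final in Tris HCl pH 7.4 with 0.06 mM NADH and 0.2 mM pyruvate, reacted 5 minutes at room temperature. Remaining NADH coupled via diaphorase/resazurin; resorufin fluorescence read at 0 and 20 minutes, normalized to enzyme-free and DMSO wells.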
TDP1 cell noCPT – qHTS for Inhibitors of human tyrosyl-DNA phosphodiesterase 1 (TDP1): qHTS in cells in absence of CPT. AID 686978, 2013. Potency, µM (series often up to 46.2 µM), most hits filed as inhibitors. actives 15% (n = 420,000). DT40 Tdp1-/- hTDP1 cells, no CPT, ATP luminescence, 48 h; note: nearly all actives have a fitted effect of over 55% in size
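Cells were dispensed at 400 per well, compounds added by pin tool, plates incubated ≥48 hr at 37 °C, then CellTiter-Glo added for 30 min at room temperature before luminescence reading. Line: DT40 Tdp1-/- complemented with hTDP1; camptothecin omitted.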
Gal4-VP16 FLuc – VP16 counterscreen qHTS for inhibitors of ROR gamma transcriptional activity; Drosophila S2 Gal4-VP16 UAS-luciferase, luminescence, 20 h; Potency, µM (top dose mostly 53.6 µM), usual class: inhibitors; actives 3.5% (n = 310,000); AID 2546, 2010;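 note: Gal4-VP16 expression switched on by copper sulfate through the metallothionein promoter; nearly all actives have a fitted effect of over 50% in size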
IL-1B inflam inh – qHTS for Inhibitors of Inflammasome Signaling: IL-1-beta AlphaLISA Primary Screen | activity change, % at 57.5 µM | actives 4.7% (n = 360,000) | AID 743279, 2014 | THP-1 LPS/ATP IL-1B secretion, AlphaLISA, 16 h; hits give low values; in the data active = activity change below about -50%; inconclusive = mostly about -30% to -49%
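Secreted IL-1B measured by AlphaLISA bead assay after 16 h compound exposure of THP-1 cells; compounds (final up to 57.5 uM) added 1 h before LPS (250 ng/mL) and ATP (1.25 mM) stimulation; lower signal means less secretion.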
RORgamma inh – qHTS for inhibitors of ROR gamma transcriptional activity; Nuclear receptor ROR-gamma (Mus musculus), P51450; Drosophila S2 Gal4-RORgamma UAS-luciferase reporter, 20 h; Potency, µM (doses to about 53.6 µM), most hits filed as inhibitors; actives 5.4% (n = 310,000); AID 2551, 2010; note: nearly all actives have a fitted effect of over 60% in size
Target sequence (P51450 whole entry, looked up, the tested form may be a part): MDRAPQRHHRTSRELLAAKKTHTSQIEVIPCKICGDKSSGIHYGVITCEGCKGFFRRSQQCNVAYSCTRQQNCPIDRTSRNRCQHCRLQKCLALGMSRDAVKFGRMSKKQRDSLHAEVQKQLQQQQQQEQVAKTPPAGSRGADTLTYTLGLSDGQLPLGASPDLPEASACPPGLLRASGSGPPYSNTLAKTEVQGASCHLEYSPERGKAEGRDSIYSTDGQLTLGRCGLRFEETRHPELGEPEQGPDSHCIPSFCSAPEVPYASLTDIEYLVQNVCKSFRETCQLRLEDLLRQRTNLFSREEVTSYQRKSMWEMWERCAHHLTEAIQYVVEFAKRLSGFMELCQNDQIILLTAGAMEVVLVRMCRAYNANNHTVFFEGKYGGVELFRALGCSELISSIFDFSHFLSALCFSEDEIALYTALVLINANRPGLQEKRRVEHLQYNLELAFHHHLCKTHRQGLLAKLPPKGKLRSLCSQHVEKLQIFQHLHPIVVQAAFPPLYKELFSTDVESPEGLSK
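ROR gamma transcriptional activity was tracked as Gal4-UAS luciferase output in stably transfected Drosophila Schneider cells, with compound added 1 hr before 700 uM copper sulfate induction and a 20 hr ambient-temperature incubation.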
Each line names hits and unclear results; the compound was inactive in the other large screens. Unless noted, calls come from the whole dose curve; as a rule, active = well fitted curve in the direction sought with a large enough effect; inconclusive = small, poorly fitted or top-dose-only effect, or another doubt; inactive = no such curve, though single readings can be large; an effect the other way counts as inactive or inconclusive.

CCCOc1cccc(-c2nnc(NC(=O)c3ccco3)s2)c1	DT40 TDP1 CPT inconclusive, TDP1 cell noCPT 21µM
O=C(CCN1CCOCC1)c1ccccc1	DT40 TDP1 CPT 2.6µM, TDP1 cell noCPT 3.5µM, IL-1B inflam inh -72, RORgamma inh inconclusive
Clc1ccc(-c2noc(CN(Cc3ccccn3)CC3CCCO3)n2)cc1 (stereo not drawn)	DT40 TDP1 CPT inconclusive, TDP1 cell noCPT 16.4µM, RORgamma inh 3.98µM
CCCc1cc2c(=O)c(-c3ccc4c(c3)OCCO4)coc2cc1OS(C)(=O)=O	DT40 TDP1 CPT inconclusive, TDP1 cell noCPT inconclusive, IL-1B inflam inh -53.6, RORgamma inh inconclusive
COC(=O)C1CCN(C(=O)COC(=O)c2cc3ccccc3[nH]2)CC1	none (no result: DT40 TDP1 CPT, TDP1 cell noCPT, Gal4-VP16 FLuc, IL-1B inflam inh, RORgamma inh)
S=c1[nH]nc(-c2cccnc2)n1-c1ccccc1	Gal4-VP16 FLuc inconclusive, RORgamma inh 7.9µM
COc1cc2c(cc1OC)-c1nnnn1C(C)(C)C2	none (no result: Gal4-VP16 FLuc)
O=c1c2cc(N3CCOCC3)ccc2[nH]c(=S)n1CCCN1CCN(c2ccccc2F)CC1	Gal4-VP16 FLuc inconclusive (no result: DT40 TDP1 CPT, LDHA block, TDP1 cell noCPT, IL-1B inflam inh)
COc1ccc(OC)c(CCNC(=O)c2ccc3[nH]c(C)c(C)c3c2)c1	DT40 TDP1 CPT inconclusive, TDP1 cell noCPT 20.6µM (no result: Gal4-VP16 FLuc, IL-1B inflam inh, RORgamma inh)
COc1cc2c(cc1OC)C(=S)NC(C)(C)C2	Gal4-VP16 FLuc inconclusive, RORgamma inh 20µM
COc1ccc(OC)c(/C=N\NC(=O)c2ccc(-c3ccccc3)cc2)c1	DT40 TDP1 CPT inconclusive
S=c1[nH]nc(-c2ccc(Cl)cc2)n1-c1cccnc1	none
CNC(=O)c1ccccc1OCc1coc(-c2ccccc2)n1	none (no result: DT40 TDP1 CPT, TDP1 cell noCPT, Gal4-VP16 FLuc, IL-1B inflam inh, RORgamma inh)
CCOC(=O)Cn1nc(-c2ccc(Cl)cc2)ccc1=O	DT40 TDP1 CPT inconclusive, TDP1 cell noCPT inconclusive, Gal4-VP16 FLuc inconclusive
Cc1cccc[n+]1CC(=O)c1ccc(Cl)cc1	none (no result: Gal4-VP16 FLuc, RORgamma inh)
CC(C)(C)C(=O)/C(C#N)=C/c1ccccc1OCc1ccc(Cl)cc1	none (no result: DT40 TDP1 CPT, TDP1 cell noCPT, Gal4-VP16 FLuc, IL-1B inflam inh, RORgamma inh)
CN(C(=O)c1ccc(NC(=O)Cc2ccc(NC(=O)C3CCCN(C(=O)CCc4ccccc4)C3)cc2)cc1)C1CCCC1 (stereo not drawn)	DT40 TDP1 CPT 23.1µM, TDP1 cell noCPT 20.6µM (no result: Gal4-VP16 FLuc, RORgamma inh)
CCOC(=O)c1cc2c(ccn2-c2ccc(F)cc2)n1CC(=O)N(CC)CC	DT40 TDP1 CPT inconclusive, TDP1 cell noCPT 23.1µM, IL-1B inflam inh inconclusive
Cc1noc(C)c1-c1cc(N2CCN(C)CC2)ncn1	none (no result: LDHA block, IL-1B inflam inh)
O=C1C2=C(Nc3ccccc3SC2c2ccc(Cl)c(Cl)c2)c2ccccc21 (stereo not drawn)	DT40 TDP1 CPT 15µM, TDP1 cell noCPT 26µM (no result: Gal4-VP16 FLuc, IL-1B inflam inh, RORgamma inh)
Nc1ccc(S(=O)(=O)Nc2ccccn2)cc1	none
CCOc1ccc(NC(=O)CSc2nc3ccccc3nc2N2CC(C)OC(C)C2)cc1 (stereo not drawn)	DT40 TDP1 CPT 23.1µM, TDP1 cell noCPT 10.3µM
CC(C)CC(=O)NC(=S)NNC(=O)c1ccc(NC(=O)C2CCCCC2)cc1	DT40 TDP1 CPT 20.6µM, TDP1 cell noCPT 11.6µM
C/C(=N\NC(=O)c1ccc(CSc2cccc3cccnc23)cc1)C1CCCCC1	none
O=C(C[C@@H]1C/C=C\C[C@H](Cc2ccc(F)cc2)C(=O)OCCNC1=O)N[C@H](CO)Cc1ccccc1	DT40 TDP1 CPT inconclusive, TDP1 cell noCPT 16.4µM (no result: Gal4-VP16 FLuc, RORgamma inh)
